Assay results from PubChem BioAssay (NCI).
Where “and” joins values, the source holds several entries; their conditions need not be identical. Identical values can stand only once. About 83,000 compounds went through this panel and 20% of them were active in at least one assay; those are over-represented in the sample as a whole.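 How to read the values: 0–100, growth inhibition (40 = 60% inhibited); 0, no net growth; -100 to 0, cell death (-40 = 40% of starting cells died; -100 = all dead).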 Calls of active or inactive are those of the source.

Each compound was assayed on MDA-MB-435 melanoma (assay: NCI-60 one-dose screen, 48 h (100 = growth as untreated, 0 = no growth, -100 = all killed)). Details: 10 µM.
Protocol: Growth inhibition of the MDA-MB-435 human Melanoma tumor cell line is measured as a screen for anti-cancer activity. Cells are grown in 96 well plates and exposed to the test compound for 48 hours. Compounds are tested at a single concentration, which is 10^-5 M for most compounds. The reported endpoint is percent growth (GI% or GIPRCNT), where numbers from 0 - 100% represent growth inhibition, and numbers from -100% - 0 represent cell death. For example, a value of 40 represents 60% growth inhibition. A value of 0 means no net growth occurred over the course of the experiment. A value of -40 indicates 40% of cells at the beginning of the experiment died by the end of the experiment. A value of -100 means all cells are dead at the end of the experiment.
NCI-60 Human Tumor Cell Lines Screen was performed using the standard one-dose NCI protocol, which is described in more detail at https://dtp.cancer.gov/discovery_development/nci-60/default.htm.
Compounds with GIPRCNT values below 10 were considered active. Activity score was based on GIPRCNT using the following formula: […]
Score is 0 for GIPRCNT values of 100 or above, 50 for GIPRCNT values of 0, and 100 for GIPRCNT values of -100.

**Q.** How did the growth turn out when `CN(C)C(=O)c1ccc(SC(=S)NCc2ccccc2)cc1` was run?
**A.** The growth was 97.4% (inactive).

**Q.** With `O=C(O)c1c(Cl)c(Cl)c(Cl)c(Cl)c1-c1c2cc(I)c(=O)c(I)c-2oc2c(I)c(O)c(I)cc12` as the compound, how does the growth read?
**A.** Its growth is 104% (inactive) and 113% (inactive) and 110% (inactive).

**Q.** Which growth does the source give for `O=C(Nc1cccc(Br)c1)Oc1cccc2cccnc12` here?
**A.** The growth was 98.2% (inactive).

Same assay, conditions: 10 µM unless noted

**Q.** With `Cc1cc2nc(CS)[nH]c2cc1C` as the compound, how does the growth read?
**A.** Its growth is 90.9% (inactive).

**Q.** With `CNc1ccc(N)cc1` as the compound, how does the growth read?
**A.** Its growth is 96.2% (inactive).

**Q.** For `COC(=O)[C@@]12OC[C@]34[C@H]([C@@H](O)[C@@H]1O)[C@@]1(C)[C@H](O)C(=O)C=C(C)[C@@H]1C[C@H]3OC(=O)C(OC(C)=O)[C@@H]24` (stereo not given in full), which growth is on record?
**A.** Its growth is -81.2% (active).

**Q.** How did the growth turn out when `O=C(Nc1ccccc1)c1cc(Cl)ccc1O` was run?
**A.** The growth was 39.3% (inactive).

**Q.** `CN1c2ccccc2C(C)(C)C12C=Cc1cc(O)ccc1O2` (stereo not given) was tested. Which growth did it give?
**A.** The growth was -66.4% (active).

**Q.** `N#CSCc1ccc(CSC#N)c(Cl)c1` was tested. Which growth did it give?
**A.** Its growth is 40.6% (inactive).

**Q.** Which growth does the source give for `CN(C)c1ccc(C(=C2C=CC(=[N+](C)C)C=C2)c2ccc(N(C)C)cc2)cc1` (tested in a mixture with another compound) here?
**A.** The growth was -57.7% (active).

**Q.** Which growth does the source give for `CCOC(=O)c1c(C)[nH]c(CO)c1C` here?
**A.** Its growth is 111% (inactive).

**Q.** With `O=C1N[C@H]2[C@H](CS[C@H]2CCCCC(=O)N(CCP(c2ccccc2)c2ccccc2)CCP(c2ccccc2)c2ccccc2)N1` as the compound, how does the growth read?
**A.** The growth was 96.1% (inactive).

**Q.** For `CCN(CC)CCOc1ccc(-c2nc3cc(Cl)ccc3s2)cc1`, which growth is on record?
**A.** Its growth is -51.1% (active).

**Q.** How did the growth turn out when `S=C(NCCNC(=S)[S][Sn]([c]1ccccc1)([c]1ccccc1)[c]1ccccc1)[S][Sn]([c]1ccccc1)([c]1ccccc1)[c]1ccccc1` was run?
**A.** Its growth is -88% (active).

**Q.** Which growth does the source give for `N[C@H](C(=O)O)[C@@H]1CC(Cl)=NO1` here?
**A.** Its growth is 29.6% [20 µM] (inactive).

**Q.** How did the growth turn out when `C=C(Cl)C(=NC(C)(C)C)Nc1ccccc1C` was run?
**A.** The growth was 32.2% (inactive).

**Q.** With `Oc1ccc(/C=N/NC(=S)Nc2ccccc2)nc1` as the compound, how does the growth read?
**A.** The growth was 31.5% (inactive).

**Q.** `N#CC1C(=O)SC2c3ccccc3C(=O)c3ccccc3C12` (stereo not given) was tested. Which growth did it give?
**A.** The growth was 107% (inactive).

**Q.** `CCC(CCCN(CC)CCc1ccccc1)OC(=O)c1cc(OC)c(OC)c(OC)c1` (stereo not given) was tested. Which growth did it give?
**A.** Its growth is 100% (inactive).

**Q.** `CNc1ccc2c(c1)c1ccccc1n2C` was tested. Which growth did it give?
**A.** The growth was 115% (inactive).

**Q.** For `O=C(/C=C/C=C/c1ccccc1)c1ccco1`, which growth is on record?
**A.** The growth was 92.8% (inactive).

**Q.** Which growth does the source give for `CC1=CC(O)C2CC1C2(C)C` (stereo not given) here?
**A.** Its growth is 103% (inactive) and 97.3% (inactive).

**Q.** `CCCCCCCCCCCCCCNCc1ccccc1` was tested. Which growth did it give?
**A.** The growth was 72.2% (inactive).

**Q.** For `Nc1ncnc2c1ncn2C1OC(CO)C(O)C1O` (stereo not given), which growth is on record?
**A.** Its growth is 110% (inactive) and 103% (inactive) and 112% (inactive).

**Q.** `O=C1OCc2cccc3cccc1c23` was tested. Which growth did it give?
**A.** Its growth is 115% (inactive).

**Q.** Which growth does the source give for `CN(C)c1ccc(/C=N/N=C(\C#N)[S][Sn]([Cl])([c]2ccccc2)[c]2ccccc2)cc1` here?
**A.** Its growth is 15.6% (inactive).

**Q.** `Nc1nc(N)c2nc(CNc3ccc(C(=O)NC(CCC(=O)O)C(=O)O)cc3)cnc2n1` (stereo not given) was tested. Which growth did it give?
**A.** Its growth is 35.8% (inactive) and 24.4% (inactive).

**Q.** Which growth does the source give for `O=C(Oc1cccc2cccnc12)c1ccccc1` here?
**A.** Its growth is 88% (inactive).

**Q.** `COc1ccccc1OC(=O)Oc1ccccc1OC` was tested. Which growth did it give?
**A.** The growth was 112% (inactive) and 96% (inactive).

**Q.** With `CN(C)c1ccc(N=Nc2cccc3ccccc23)cc1` as the compound, how does the growth read?
**A.** The growth was 98.8% (inactive).

**Q.** `Nc1nc(N)c2c(ccc3c2ccn3Cc2cccc([N+](=O)[O-])c2)n1` was tested. Which growth did it give?
**A.** The growth was -93.4% (active).

**Q.** Which growth does the source give for `Oc1c(Cl)cc(Cl)c2cccnc12` here?
**A.** Its growth is 63.1% (inactive) and 54.3% (inactive).

**Q.** For `Cc1ccc2nc(C[n+]3ccc4ccccc4c3)ccc2c1`, which growth is on record?
**A.** Its growth is 54.7% (inactive).

**Q.** Which growth does the source give for `C[N+](C)=c1ccc2nc3c(cc(NCCCNc4cc5oc6cc(=[N+](C)C)ccc-6nc5c5ccccc45)c4ccccc43)oc-2c1` here?
**A.** The growth was -82.1% (active).

**Q.** `O=C1c2ccccc2C(=O)c2sc(Nc3cccc(Cl)c3)nc21` was tested. Which growth did it give?
**A.** The growth was -83.5% (active).

**Q.** How did the growth turn out when `S=C(N/N=C/c1ccccn1)Nc1ccccn1` was run?
**A.** The growth was 47.4% (inactive).

**Q.** `COC(=O)c1nc(=S)[nH]c(C(=O)OC)c1C(=O)c1ccccn1` was tested. Which growth did it give?
**A.** Its growth is 33.3% (inactive).

Same assay, conditions: 100 µM

**Q.** How did the growth turn out when `CN(C)C(=O)c1ccc(SC(=S)NCc2ccccc2)cc1` was run?
**A.** Its growth is 4.45% (active).

**Q.** Which growth does the source give for `O=C(O)c1c(Cl)c(Cl)c(Cl)c(Cl)c1-c1c2cc(I)c(=O)c(I)c-2oc2c(I)c(O)c(I)cc12` here?
**A.** Its growth is 69% (inactive).

**Q.** `O=C(Nc1cccc(Br)c1)Oc1cccc2cccnc12` was tested. Which growth did it give?
**A.** Its growth is 43.1% (inactive).
